# Results filed as inconclusive are left out. The source made the active and inactive calls. The calls were made as follows: active = hit-call score of the fitted dose curve at least 0.9, where 1 is the maximum; inconclusive = response in the unintended direction; inactive = score below 0.9.
# Biological target: human Esterase Plasma (ES), BCHE (gene 590) (UniProt P06276)
# Experiment: NVS_ENZ_hES: NovaScreen (NVS) Enzymatic Assay for human Esterase Plasma (ES) (AID 2283157)
# How it was run: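 Esterase from human plasma, cell-free, colorimetric absorbance read 0.25 h after dosing. Screened at 25 uM in duplicate, with threshold-passing chemicals run in concentration-response up to 50 uM; loss of signal fitted versus DMSO.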
# Chain of human Esterase Plasma (ES), BCHE (gene 590) (P06276 whole entry, looked up): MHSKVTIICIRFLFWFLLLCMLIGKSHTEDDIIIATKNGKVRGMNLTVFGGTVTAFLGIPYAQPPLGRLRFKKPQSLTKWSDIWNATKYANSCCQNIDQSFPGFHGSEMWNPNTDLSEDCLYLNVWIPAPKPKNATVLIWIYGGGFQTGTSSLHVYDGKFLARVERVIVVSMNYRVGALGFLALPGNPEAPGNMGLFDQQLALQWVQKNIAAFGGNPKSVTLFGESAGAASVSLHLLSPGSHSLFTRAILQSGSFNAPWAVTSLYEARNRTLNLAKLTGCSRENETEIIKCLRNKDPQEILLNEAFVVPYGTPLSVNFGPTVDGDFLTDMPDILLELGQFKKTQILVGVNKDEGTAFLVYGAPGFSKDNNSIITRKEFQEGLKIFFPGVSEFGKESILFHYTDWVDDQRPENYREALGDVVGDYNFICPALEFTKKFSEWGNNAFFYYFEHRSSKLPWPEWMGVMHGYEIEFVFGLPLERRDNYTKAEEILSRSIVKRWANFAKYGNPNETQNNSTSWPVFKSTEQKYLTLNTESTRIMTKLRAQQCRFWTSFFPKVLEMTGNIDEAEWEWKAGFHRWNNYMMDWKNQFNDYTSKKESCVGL
SMILES,outcome,AC50
O=C(Nc1ccccc1)c1ccccc1I,inactive,–
[Cl-].[Cl-].[Hg+2],–,20.9 µM (active)
O=C(N[C@H](c1ccccc1)[C@@H]1CN2CCC1CC2)c1c(Cl)ccc(C(F)(F)F)c1Cl,–,19.8 µM (active)
CCOC(=O)[C@]1(c2ccccc2)Oc2ccccc2[C@@H]1N,–,16.7 µM (active)
O=[N+]([O-])C(Br)(CO)CO,–,32.1 µM (active)
CNC(=O)Oc1cccc2c1OC(C)(C)C2,–,27.3 µM (active)
c1ccc(NNc2ccccc2)cc1,–,31.6 µM (active)

# Biological target: Glycogen synthase kinase-3 beta (Homo sapiens) (UniProt P49841)
# Experiment: NVS_ENZ_hGSK3b: NovaScreen (NVS) Enzymatic Assay for human Glycogen Synthase Kinase-3 beta (GSK3b) (AID 2283165)
# How it was run: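 Recombinant enzyme with specific fluorescent substrate, 1 h, product separated by electrophoretic mobility shift. Primary duplicate screen at 25 uM; actives (e.g. 30% inhibition) followed in singleton concentration-response to 50 uM. Signal loss fitted versus DMSO.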
# Chain of Glycogen synthase kinase-3 beta (Homo sapiens) (P49841 whole entry, looked up): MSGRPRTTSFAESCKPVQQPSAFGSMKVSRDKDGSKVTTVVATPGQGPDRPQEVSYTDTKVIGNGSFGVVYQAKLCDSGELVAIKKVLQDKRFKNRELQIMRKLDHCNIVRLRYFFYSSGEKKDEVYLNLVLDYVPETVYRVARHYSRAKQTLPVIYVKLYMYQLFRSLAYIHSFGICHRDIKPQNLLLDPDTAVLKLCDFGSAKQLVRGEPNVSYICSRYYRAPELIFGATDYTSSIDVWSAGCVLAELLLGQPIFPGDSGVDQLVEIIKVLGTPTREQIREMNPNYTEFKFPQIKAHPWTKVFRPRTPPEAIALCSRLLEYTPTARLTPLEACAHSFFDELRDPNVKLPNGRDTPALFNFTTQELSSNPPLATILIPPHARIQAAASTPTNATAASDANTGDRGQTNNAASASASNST
row,SMILES,outcome
1,O=C(Oc1ccc(Br)cc1)N1CCN2CCC1CC2,inactive
2,Clc1ccccc1Cl,inactive
3,Nc1ccc(N=Nc2ccccc2)cc1,inactive
4,Nc1ccc(Cc2ccc(N)cc2)cc1,inactive
5,CCOC(=O)[C@]1(c2ccccc2)Oc2ccccc2[C@@H]1N,inactive
6,O=[N+]([O-])C(Br)(CO)CO,inactive
7,CN(C)c1ccccc1,inactive
8,OCCCl,inactive
9,Cc1ccc([N+](=O)[O-])cc1,inactive
10,CC(O)CCO (stereo not given),inactive
11,CCN(CC)CCO,inactive
12,CN(C)c1ccc(C(=O)c2ccc(N(C)C)cc2)cc1,inactive

# Biological target: human Mitogen-Activated Protein Kinase 1 (MAPK 1), MAPK1 (gene 5594) (UniProt P28482)
# Experiment: NVS_ENZ_hMAPK1: NovaScreen (NVS) Enzymatic Assay for human Mitogen-Activated Protein Kinase 1 (MAPK 1) (AID 2283175)
# How it was run: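 Cell-free recombinant human MAPK1 enzymatic assay, fluorescence/electrophoretic mobility shift read at 1 h; loss of signal vs DMSO. Primary screen in duplicate at 25 uM; actives (e.g. ≥30% inhibition) run as concentration-response up to 50 uM.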
# Chain of human Mitogen-Activated Protein Kinase 1 (MAPK 1), MAPK1 (gene 5594) (P28482 whole entry, looked up): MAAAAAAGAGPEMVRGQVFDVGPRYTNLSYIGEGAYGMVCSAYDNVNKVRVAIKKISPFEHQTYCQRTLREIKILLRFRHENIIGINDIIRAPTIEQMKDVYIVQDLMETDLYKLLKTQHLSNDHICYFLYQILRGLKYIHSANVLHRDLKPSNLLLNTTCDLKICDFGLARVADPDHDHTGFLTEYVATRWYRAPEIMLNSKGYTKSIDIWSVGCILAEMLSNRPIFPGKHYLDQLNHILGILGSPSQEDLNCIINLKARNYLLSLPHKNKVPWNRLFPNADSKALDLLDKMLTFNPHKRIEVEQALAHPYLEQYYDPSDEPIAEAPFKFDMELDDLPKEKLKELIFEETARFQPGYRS
SMILES,outcome,AC50
O=C(Nc1ccccc1)c1ccccc1I,inactive,–
O=C(Oc1ccc(Br)cc1)N1CCN2CCC1CC2,inactive,–
COC(=O)Nc1nc2ccccc2[nH]1,–,46.7 µM (active)

# Biological target: human MAP Kinase-Activated Protein Kinase 2 (MAPKAPK2), MAPKAPK2 (gene 9261) (UniProt P49137)
# Experiment: NVS_ENZ_hMAPKAPK2: NovaScreen (NVS) Enzymatic Assay for human MAP Kinase-Activated Protein Kinase 2 (MAPKAPK2) (AID 2283178)
# How it was run: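 Cell-free recombinant human MAPKAPK2 activity measured by fluorescence with electrophoretic mobility shift separation of substrate and product, 1 hr after dosing. Loss of signal versus DMSO; primary screen at 25 uM, concentration-response up to 50 uM.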
# Chain of human MAP Kinase-Activated Protein Kinase 2 (MAPKAPK2), MAPKAPK2 (gene 9261) (P49137 whole entry, looked up): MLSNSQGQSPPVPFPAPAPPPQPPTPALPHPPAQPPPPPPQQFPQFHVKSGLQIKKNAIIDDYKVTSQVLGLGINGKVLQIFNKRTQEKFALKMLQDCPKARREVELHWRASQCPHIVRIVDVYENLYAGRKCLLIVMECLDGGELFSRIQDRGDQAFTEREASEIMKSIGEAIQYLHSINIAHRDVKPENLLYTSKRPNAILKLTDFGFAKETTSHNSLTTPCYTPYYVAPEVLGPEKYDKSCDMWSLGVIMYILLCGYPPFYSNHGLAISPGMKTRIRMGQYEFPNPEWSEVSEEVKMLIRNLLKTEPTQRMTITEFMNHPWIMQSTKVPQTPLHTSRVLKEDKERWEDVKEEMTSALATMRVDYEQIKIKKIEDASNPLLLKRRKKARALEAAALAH
row,SMILES,outcome
1,O=C(Oc1ccc(Br)cc1)N1CCN2CCC1CC2,inactive
2,CCCSC(=O)N(CCC)CCC,inactive
3,CC(C)N(Cc1ccccc1)C(=O)C(C)(C)C,inactive

# Source: PubChem BioAssay (EPA / NIEHS)
